“And” between values parts separate entries of the source, which are not always exact repeats. Identical values can stand only once. Results filed as inconclusive are left out. The source holds several records for some structures; these can differ, active in one and inactive in another. The source made the active and inactive calls. Unless noted, the call rests on the fitted dose curve; in most records, active means well fitted curve in the direction sought with a large enough effect in the repeat runs; inconclusive means weak or mixed curves; inactive means no such curve, though single readings can be large; an effect the other way counts as inactive or inconclusive.

This passage reports Potency and outcome results from PubChem BioAssay (Tox21).

The target of assay [1] is Estrogen receptor (Homo sapiens) (UniProt P03372). Put plainly: qHTS assay to identify small molecule antagonists of the estrogen receptor alpha (ER-alpha) signaling pathway using the BG1 cell line in the presence of 0.1 nM 17-beta-estradiol (AID 1259244). Further: nearly all actives have a fitted effect of over 50% in size. Further: potency means the concentration at half of the fitted maximal effect. The method, boiled down:
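Luciferase luminescence (ONE-Glo, 30 min at room temperature) was read after 22 hr at 37C exposure to compounds plus 17beta-estradiol at 0.1 nM final. Cells were VM7Luc4E2 with endogenous ER-alpha and an ERE-driven luciferase, pre-cultured 5 days in hormone-depleted medium.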

Assay [2] in a line: qHTS assay to identify small molecule HDAC inhibitors (AID 1259364). Further: nearly all actives have a fitted effect of over 45% in size. Further: potency means the concentration at half of the fitted maximal effect. The essentials: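 Luminescence read after 30 min room-temperature HDAC-Glo incubation measures cellular class I/II HDAC activity. Compounds were applied for 2 hr at 37 C to HCT-116 wild-type cells seeded the day before.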
A short description of assay [3]: qHTS assay to identify small molecule HDAC inhibitors - cell viability counter screen (AID 1259365). Further: series mostly up to about 92 µM; nearly all actives have a fitted effect of over 50% in size. The essentials:
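Wild-type HCT-116 cells, 1,500/well, cultured overnight, then compound-treated 2 h at 37 C. Viability measured as ATP luminescence with CellTiter-Glo after 30 min at room temperature.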

A short description of assay [4]: qHTS assay to identify small molecule agonists of the sonic hedgehog signaling (Shh) pathway - cell viability counter screen (AID 1259366). Further: nearly all actives have a fitted effect of over 50% in size. Further: potency means the concentration at half of the fitted maximal effect. The method, boiled down: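 NIH/3T3-derived Gli1-Luc reporter cells, 2,000 per well, received compound after 4 h and were treated about 23 h at 37C. Viability measured in the same wells by CellTiter-Fluor fluorescence after 1 h.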

Assay [5] can be described thus: qHTS assay to identify small molecule antagonists of the sonic hedgehog signaling (Shh) pathway - cell viability counter screen (AID 1259367). Further: nearly all actives have a fitted effect of over 55% in size. Further: potency means the concentration at half of the fitted maximal effect. The essentials: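 Cytotoxicity was assessed in parallel with Shh reporter activity by measuring live-cell protease fluorescence (CellTiter-Fluor) in NIH/3T3 cells stably carrying Gli1-Luc, treated with compound under conditioned medium stimulation for 23 hr plus 1 hr reagent incubation.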

Assay [6] is described as follows: qHTS assay to identify small molecule agonists of the sonic hedgehog signaling (Shh) pathway (AID 1259368; calls by dose curve;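 further: NIH/3T3-derived 3T3Gli1-Luc cells carrying a stable Gli1-driven firefly luciferase reporter; series mostly up to about 92 µM; nearly all actives have a fitted effect of over 15% in size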). The essentials:
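Luminescence was read after 30 min at room temperature with luciferase reagent. Before that, 3T3Gli1-Luc cells (NIH/3T3 clone, stable Gli1-Luc reporter; 2,000/well) were exposed to compounds for 24 hr at 37C, 5% CO2, compounds being added 4 hr post-plating.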

A short description of assay [7]: qHTS assay to identify small molecule antagonists of the sonic hedgehog signaling (Shh) pathway (AID 1259369; calls by dose curve; further: nearly all actives have a fitted effect of over 45% in size; further: potency means the concentration at half of the fitted maximal effect). The essentials:
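Antagonist mode: compound added to 3T3 Gli1-Luc cells followed by conditioned-medium stimulation, 24 h at 37 C, 5% CO2. Inhibition taken as loss of Gli1-driven luciferase luminescence.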

Assay [8] can be described thus: qHTS assay to identify small molecule phospholipidosis (PLD) inducers (AID 1259344; active means well fitted curve in the direction sought with a large enough effect; an effect the other way counts as inactive or inconclusive). The essentials:
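Cells (HepG2, 900 per well) attach for 4 h, receive LipidTOX Red and compound together, incubate 24 h at 37 C, are fixed 30 min with paraformaldehyde/Hoechst, then imaged at one site per well.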

The target in assay [9] is Estrogen receptor beta (Homo sapiens) (UniProt Q92731). Put plainly: qHTS assay to identify small molecule agonists of the estrogen receptor beta (ER-beta) signaling pathway (AID 1259377; active means well fitted activation curve with a large enough effect in the signal ratio in the repeat runs, not every such curve was filed as active; the % refers to the signal ratio; further: potency means the concentration at half of the fitted maximal effect). The essentials: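 ER-beta-UAS-bla HEK293T cells in medium with 2% charcoal-stripped FBS were exposed to compounds for 16 h at 37C. Beta-lactamase reporter activity was read as fluorescence after 2 h with LiveBLAzer B/G FRET substrate at room temperature.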

For assay [10] the target is unchanged. The assay can be described thus: qHTS assay to identify small molecule antagonists of the estrogen receptor beta (ER-beta) signaling pathway (AID 1259378; active means well fitted inhibition curve with a large enough effect in the signal ratio in the repeat runs, not every such curve was filed as active; the % refers to the signal ratio). The method, boiled down: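 ER-beta-UAS-bla HEK293T (GripTite) cells in 2% charcoal-stripped FBS medium were preincubated 6 hr at 37C, dosed with compound, then stimulated with 1 nM E2 (final) for 16 hr; beta-lactamase reporter read by B/G FRET fluorescence after 2 hr substrate loading.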

Sequence of Estrogen receptor beta (Homo sapiens) (Q92731 whole entry, looked up): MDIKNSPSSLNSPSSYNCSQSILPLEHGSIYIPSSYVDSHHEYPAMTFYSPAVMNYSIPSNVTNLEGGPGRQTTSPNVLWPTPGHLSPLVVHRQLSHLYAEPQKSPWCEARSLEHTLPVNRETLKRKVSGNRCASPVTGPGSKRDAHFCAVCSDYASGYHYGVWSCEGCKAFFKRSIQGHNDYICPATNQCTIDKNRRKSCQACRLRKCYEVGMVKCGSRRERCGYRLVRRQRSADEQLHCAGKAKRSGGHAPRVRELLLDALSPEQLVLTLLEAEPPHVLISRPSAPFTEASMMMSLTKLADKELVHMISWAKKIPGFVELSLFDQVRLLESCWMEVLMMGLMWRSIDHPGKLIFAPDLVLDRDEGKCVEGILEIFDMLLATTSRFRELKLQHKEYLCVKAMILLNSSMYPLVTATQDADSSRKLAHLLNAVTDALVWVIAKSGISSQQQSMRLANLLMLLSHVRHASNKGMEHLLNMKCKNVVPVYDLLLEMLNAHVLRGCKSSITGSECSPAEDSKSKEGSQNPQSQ
Sequence of Estrogen receptor (Homo sapiens) (P03372 whole entry, looked up): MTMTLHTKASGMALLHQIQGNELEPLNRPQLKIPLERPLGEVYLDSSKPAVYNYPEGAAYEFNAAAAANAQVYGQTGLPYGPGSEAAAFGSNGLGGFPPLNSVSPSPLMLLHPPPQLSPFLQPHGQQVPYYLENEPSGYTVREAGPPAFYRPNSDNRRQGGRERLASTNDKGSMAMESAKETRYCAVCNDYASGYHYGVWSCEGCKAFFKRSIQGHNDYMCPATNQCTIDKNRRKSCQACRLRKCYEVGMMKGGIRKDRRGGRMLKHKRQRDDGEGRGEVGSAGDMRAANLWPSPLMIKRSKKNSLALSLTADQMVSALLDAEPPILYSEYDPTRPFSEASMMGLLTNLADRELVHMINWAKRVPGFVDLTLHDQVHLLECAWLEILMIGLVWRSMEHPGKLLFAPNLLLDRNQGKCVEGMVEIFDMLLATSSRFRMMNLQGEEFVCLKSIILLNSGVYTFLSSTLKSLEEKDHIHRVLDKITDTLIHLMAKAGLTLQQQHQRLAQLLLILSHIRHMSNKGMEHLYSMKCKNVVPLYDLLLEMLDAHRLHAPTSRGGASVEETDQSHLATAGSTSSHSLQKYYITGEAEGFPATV

`CC(C)OC(=O)Nc1ccccc1`: the Potency entry in [1], in assay [4], in assay [5] and in assay [7] was “inactive” throughout. Besides, in assay [2], the Potency is 27.4 µM (active) and 24.3 µM (active). The outcome in assay [3] and in [6] was inactive.
`C=C(C)CCl`: the Potency entry in assay [1], in assay [2], in [4], in assay [5] and in assay [7] was “inactive” throughout. Moreover, the call in [3] and in assay [6] was inactive.
On to `O=[N+]([O-])c1ccccc1`, for which the Potency entry in [1], in assay [2], in [4], in assay [5], in [7] and in [9] was “inactive” throughout. Further, the molecule was called inactive in assay [8], in assay [3], in assay [6] and in assay [10].
For `O=c1[nH]c2ccccc2c(=O)o1`, the Potency entry in assay [1], in assay [2], in assay [4], in [5] and in [7] was “inactive” each time. Besides, the molecule was called inactive in assay [3] and in assay [6].
With `O=NN1CCCCCCC1`, the Potency result in [1], in assay [2], in assay [4], in [5] and in assay [7] was “inactive” each time. The call in [3] and in [6] was inactive.
As for `[N-]=[N+]=[N-]`, the Potency entry in [1], in assay [2], in [4], in [5] and in assay [7] was “inactive” throughout. For the same molecule, the result in assay [3] and in [6] was inactive.
For the molecule `COC(=O)c1ccccc1C(=O)OC`, the Potency result in [1], in [2], in assay [5], in assay [7] and in assay [9] was “inactive” throughout. Also, the result in assay [8], in assay [3], in assay [6] and in assay [10] was inactive.
Turning to `CC(C)=C[C@@H]1[C@@H](C(=O)OCc2coc(Cc3ccccc3)c2)C1(C)C`, the Potency result in assay [1], in assay [2] and in assay [5] was “inactive” each time. In addition, the molecule was classed as inactive in assay [8], in assay [3] and in [6].
Turning to `CCC12COCN1COC2`, the Potency result in assay [1], in assay [2], in [4], in assay [5] and in assay [7] was “inactive” in each case. For the same molecule, the molecule was called inactive in [3] and in [6].
Turning to `CCC[CH2][Sn]([Cl])([Cl])[Cl]`, the Potency result in [1], in assay [2], in assay [4], in assay [5] and in assay [7] was “inactive” in each case. Further, the call in assay [3] and in assay [6] was inactive.
For `CCCCN(CCCC)SN(C)C(=O)Oc1cccc2c1OC(C)(C)C2`, the Potency result in assay [1], in assay [2], in assay [4] and in [5] was “inactive” in each case. Also, the outcome in assay [3] and in assay [6] was inactive. For the same molecule, the Potency in assay [7] is 31.1 µM (active) and inactive.
For `Clc1ccc(Cl)cc1`, the Potency result in assay [1], in assay [2], in assay [5] and in assay [9] was “inactive” each time. The molecule was called inactive in assay [8], in assay [3], in assay [6] and in assay [10]. The Potency in assay [7] was 385 nM (active) and inactive.
On to `Nc1ccc(Br)cc1`, for which the Potency result in assay [1], in assay [2], in assay [4], in assay [5] and in assay [9] was “inactive” throughout. The outcome in [3] and in assay [6] was inactive. Also, the Potency in assay [7] is 43.2 µM (active) and inactive.
As for `O=c1n(Cl)c(=O)n(Cl)c(=O)n1Cl`, the Potency result in assay [1], in assay [2], in assay [4], in assay [5], in assay [7] and in assay [9] was “inactive” throughout. Further, the molecule was classed as inactive in assay [8], in assay [3], in assay [6] and in assay [10].
As to `C=CC(N)=O`, the Potency entry in [1], in assay [2], in assay [4], in assay [5] and in assay [7] was “inactive” each time. The molecule was called inactive in assay [3] and in [6].
On to `CC(C)N1C(=O)c2ccccc2NS1(=O)=O`, for which the Potency result in assay [1], in assay [2], in [4], in assay [5] and in [7] was “inactive” in each case. Moreover, the call in assay [3] and in [6] was inactive.
For `c1cc2c3c(cccc3c1)CC2`, the Potency result in [1], in [2], in assay [4], in assay [5], in [7] and in assay [9] was “inactive” in each case. In addition, the molecule was classed as inactive in [3], in assay [6] and in [10].
Take `O=C1CCCN1`: the Potency entry in assay [1], in assay [2], in [4], in assay [5] and in assay [7] was “inactive” each time. Further, the result in [3] and in assay [6] was inactive.
Consider `CC(C)(C)OOC(C)(C)C`, for which the Potency result in assay [1], in assay [2], in [4], in assay [5], in [7] and in assay [9] was “inactive” each time. The molecule was called inactive in assay [3], in [6] and in assay [10].
In the case of `O=S(=O)(c1ccc(O)cc1)c1ccc(O)cc1`, the Potency result in assay [1], in assay [2], in assay [4] and in [5] was “inactive” each time. In addition, the outcome in [3], in assay [6] and in [10] was inactive. Further, the Potency was 34.4 µM (active) in [7]; 4.35 µM (active) and 4.33 µM (active) in assay [9].
For the molecule `Cc1[nH]c(=O)n(C(C)(C)C)c(=O)c1Cl`, the Potency result in [1], in [2], in [4], in assay [5] and in assay [7] was “inactive” throughout. Moreover, the call in [3] and in [6] was inactive.
Turning to `O=NN1CCCC1`, the Potency in [1] is 20.2 µM (active) and inactive. The Potency result in [2], in assay [4], in [5], in assay [7] and in assay [9] was “inactive” each time. For the same molecule, the molecule was called inactive in assay [3], in [6] and in assay [10].
For `C#CCN(C)[C@H](C)Cc1ccccc1`, the Potency entry in assay [1], in assay [2], in assay [4], in [5], in assay [7] and in assay [9] was “inactive” throughout. The outcome in assay [8], in assay [3], in assay [6] and in assay [10] was inactive.
`Cc1cc(-c2cc(C)c(N)c(C)c2)cc(C)c1N`: the Potency result in assay [1], in assay [2], in assay [4] and in assay [5] was “inactive” each time. In addition, the molecule was called inactive in assay [3] and in [6]. Further, the Potency in [7] is 2.74 µM (active) and 21.3 µM (active).
Turning to `Nc1ccccc1C(=O)O`, the Potency result in [1], in [2], in assay [4], in assay [5], in [7] and in [9] was “inactive” throughout. Also, the result in [8], in assay [3], in assay [6] and in assay [10] was inactive.
Consider `COc1ccc2c3c1O[C@H]1[C@@H](O)C=C[C@H]4[C@@H](C2)N(C)CC[C@@]341`, for which the Potency result in assay [1] and in [2] was “inactive” each time. For the same molecule, the molecule was classed as inactive in assay [8], in [3] and in assay [6]. Also, the Potency in [4] was 21.3 µM (active) and inactive; in assay [5] it was 26.9 µM (active) and inactive; in [7] it was 2.69 µM (active).
